# Screening data: PubChem BioAssay, several laboratories
# A selection: hits, their analogues and other compounds. The true share with any hit is near 3%.
# HER2 expr 66K = inhibitors of Her2 protein expression, primary screen, SKBR-3 cells, AlphaScreen, 66K library; Receptor tyrosine-protein kinase erbB-2 (Homo sapiens), P04626; SKBR-3 HER2 protein level, 18-24 h; stronger effect = lower value; HER2 level % of control, % at 10 µM; 0.69% of 65,000 active; AID 645, 2007;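 active means HER2 level under 5% of the carrier-only control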;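 further: 100% = DMSO carrier and 0% = 500 nM PU-H71 HSP90 inhibitor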
# 5HT1E antag = 5-HT1E receptor antagonists, primary screen, cell-based, HTS; AID 571, 2007; inhibition, % at 6 µM; CHO 5-HT1E Ga15 NFAT-bla reporter, FRET, antagonist; 0.99% of 65,000 active;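 active means inhibition above a set limit, the mean inhibition across every tested compound plus 3 SD, cut at about 29% in these data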;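 further: signal is the 460 over 535 nm emission ratio of beta-lactamase substrate; 0% = agonist plus DMSO wells and 100% = wells without agonist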
# HTR1A agonist = human 5-HT1a receptor agonists, primary screen, cell-based, CHO, Ga15 NFAT-bla reporter | CHO 5-HT1a Ga15 NFAT-bla reporter, FRET ratio; 0% basal, 100% maximal reference agonist | AID 567, 2006 | activation, % at 10 µM | 0.56% of 65,000 active;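 active means activation above the screen-wide mean activation plus 3 SD, cut at about 19% in these data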;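 further: 0% = DMSO wells and 100% = 5-CT at EC100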
# 5-HT1A blocker = human 5-HT1a receptor antagonists, primary screen, cell-based, CHO, Ga15 NFAT-bla reporter. 5-hydroxytryptamine receptor 1A (Homo sapiens), P08908. CHO 5-HT1a Ga15 NFAT-bla reporter, antagonist mode. inhibition, % at 10 µM. 0.68% of 62,000 active. AID 612, 2007;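 active means inhibition above the mean of all tested compounds plus 3 SD, cut at about 43% in these data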;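 further: receptor stimulated by 5-CT agonist at 100 nM near EC80; beta-lactamase reporter measured by ratiometric fluorescence of a cleavable substrate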
# HTR1E agonist = 5-HT1E receptor agonists, primary screen, cell-based, HTS | activation, % at 6 µM | CHO 5-HT1E Ga15 NFAT-bla reporter, FRET; 0% DMSO wells, 100% control agonist wells | 0.69% of 65,000 active | 5-hydroxytryptamine receptor 1E (Homo sapiens), P28566;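 active means activation above a set limit, the screen-wide mean activation plus 3 SD, cut at about 8.5% in these data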;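 further: 100% = positive control agonist at 1 µM giving full maximal response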
# The depositor's hits bear a star; · = not tested or not shown.
SMILES,HER2 expr 66K,5HT1E antag,HTR1A agonist,5-HT1A blocker,HTR1E agonist
Cc1cccn2c(=O)c3cc(C#N)c(=O)n(-c4c(C)n(C)n(-c5ccccc5)c4=O)c3nc12,73,1,-1,1,-1
CCN(CC(=O)NC1CCCC1)S(=O)(=O)c1ccc(C)cc1,75,-5,-3,-5,0
COc1cc2c(cc1OC)CN(C(=O)c1ccc(OC)c(S(=O)(=O)N3CCOCC3)c1)CC2,86,4,-4,-6,1
COc1ccc2c(c1OC)C(=O)OC2Nc1ccccn1 (configuration not stated),65,22,-4,-4,-1
CCC1=C/C(=C/N(C)c2ccccc2)C(=O)S1,102,1,-2,20,0
O=C(c1ccco1)N1CCN(C(c2cccs2)c2nnnn2C2CCCCC2)CC1 (configuration not stated),117,-5,1,-1,-2
COc1ccc(C(=O)N2CCCC(c3nc(-c4ccc(OC)c(OC)c4)no3)C2)c(OC)c1 (configuration not stated),76,-4,20*,-11,0
c1ccc2c(c1)oc1c(N3CCN(Cc4ccc5c(c4)OCO5)CC3)ncnc12,77,-10,63*,29,0
Cc1ccc2nc(C(F)(F)F)c(C#N)c(N)c2c1,49,35*,-1,·,-1
Cc1cc(C(=O)OCC(=O)NCc2ccco2)c(C)n1-c1ccc(F)cc1,68,37*,-3,34,-1
C=CCc1cccc2cc(C(=O)NC)c(=O)oc12,-18*,7,-1,1,0
C=CCn1c(=O)c2ccccc2n2c(SCc3nc(N)nc(Nc4ccccc4C)n3)nnc12,79,30*,0,-46,0
CC1(C)CC(=O)C2(CC3=C(CC(C)(C)CC3=O)O2)C(=O)C1,-33*,5,1,14,0
COc1ccc(C2=CC(c3ccc(OC)c(OC)c3)n3nnnc3N2)c(OC)c1 (configuration not stated),120,29*,0,6,0
COC(=O)c1cc(Br)c(=O)n(CCN2CCCCC2)c1,105,4,2,17,1
CCCCOc1ccccc1-c1cc(C(=O)O)[nH]n1,102,-10,-1,2,0
CCCCOc1ccc(C2C3CN(C(=O)OCC)CC=C3C(C#N)=C(N)C2(C#N)C#N)cc1OC (configuration not stated),74,-6,46*,-5,2
O=S(=O)(c1ccc(S(=O)(=O)N(Cc2ccc(F)cc2)C2CCCC2)cc1)N1CCCC1,91,31*,1,29,-1
CCOC(=O)/C=C/S(=O)(=O)c1ccc(NC(C)=O)cc1,-22*,89*,-3,98*,-1
CCOc1ccc(CCNS(=O)(=O)c2cnc[nH]2)cc1OCC,152,31*,1,-1,0
CC(=O)C(Sc1ncnc2c1nnn2-c1ccc(F)cc1)C(=O)N(C)C (configuration not stated),-10*,3,-4,0,0
COC(=O)c1ccc(Oc2nc(C)cc(Oc3ccccc3)n2)cc1,74,21,-3,20,0
COc1cccc(-c2cc(C(=O)N3CCN(C(c4ccccc4)c4ccccc4)CC3)no2)c1,87,-14,-1,52*,3
CC(C)Oc1cccc(C(=O)Nc2ccccc2N2CCOCC2)c1,146,32*,1,4,-1
COc1cc(NC(=O)c2cccc3c2C(=O)N(Cc2cccnc2)C3)cc(OC)c1OC,94,30*,3,18,1
CC1=CC(C)(C)N=C(Nc2ccc(C)cc2)S1,102,1,-1,0,0
COc1cccc(CN(Cc2ccco2)C(c2ccc(F)cc2)c2nnnn2C(C)(C)C)c1 (configuration not stated),75,1,-3,46*,-1
COc1ccc(-n2nnnc2SCC(=O)Nc2nnc(C)s2)cc1OC,116,-2,-1,-6,-2
COc1ccccc1OCC(O)Cn1c(=N)n(CCN2CCCCC2)c2ccccc21 (configuration not stated),87,6,0,71*,-1
